Results taken from PubChem BioAssay (Tox21).
Where “and” joins values, the source holds several entries; their conditions need not be identical. Equal entries are not always repeated. Inconclusive results are not listed. A structure can be active in one record and inactive in another. Calls of active or inactive are those of the source. Unless noted, calls come from the whole dose curve.

test system: not listed separately; experiment: qHTS assay to identify small molecule antagonists of the estrogen related receptor signaling pathway with the pleiotropic PPARgamma coactivator (PGC) from Tox21 10K library (AID 1224841; call rule not given here; note: actives are mostly falling curves and most rising ones were filed inactive; nearly all actives have a fitted effect of over 50% in size); conditions: PGC/ERR reporter cell line, ONE-Glo luciferase, 18 h; series mostly up to 92.4 µM; activity, negative = inhibition: at the top concentration
Outline: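 Luminescence read-out (One-Glo luciferase reagent, 30 min at room temperature) from PGC/ERR cells exposed to DMSO-dissolved test compounds for 18 h at 37 C; cells, 2,000 per well, had been preincubated 6 h before compound transfer.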
% is set by controls: 0 for no effect and ±100 for the full control effect; potency is the fitted concentration of half-maximal effect.

SMILES	activity, negative = inhibition	Potency
CCC1=C[C@@H]2CN(C1)Cc1c([nH]c3ccccc13)[C@@](C(=O)OC)(c1cc3c(cc1OC)N(C)[C@H]1[C@@](O)(C(=O)OC)[C@H](OC(C)=O)[C@]4(CC)C=CCN5CC[C@]31[C@@H]54)C2	-44.2% [at 42.5 µM] (inactive)	–
O=C(Nc1cccc(Cl)c1)OCC#CCCl	–	21.7 µM (active)
COc1ccc(-c2ccc3cc(C(=O)O)ccc3c2)cc1C12CC3CC(CC(C3)C1)C2	29.6% [at 42.5 µM] (inactive)	–
CCCN(CCC)C(=O)C(CCC(=O)OCCCN1CCN(CCOC(=O)Cc2c(C)n(C(=O)c3ccc(Cl)cc3)c3ccc(OC)cc23)CC1)NC(=O)c1ccccc1 (configuration not stated)	–	29.8 µM (active)
CCCCN(CCCC)c1ccc(C(=O)c2ccccc2C(=O)O)c(O)c1	-28.7% (inactive)	–
N#CSc1ccc(N)c([N+](=O)[O-])c1	–	30.8 µM (active)
Nc1c2ccccc2nc2ccccc12	–	53.8 µM (active) and inactive
Cc1cc(O)c(Cl)c(C)c1Cl	13.2% (inactive)	–
CCC(C)Nc1ccc(NC(C)CC)cc1 (configuration not stated)	–	8.8 µM (active)
CN1CCC(Nc2ncc3ncnc(Nc4ccc(F)c(Cl)c4)c3n2)CC1	100% [at 42.5 µM] (inactive)	–
Oc1ccc2cc(SSc3ccc4cc(O)ccc4c3)ccc2c1	–	48.6 µM (active) and 43.3 µM (active)
NNc1nc(-c2ccccc2)cs1	-19.2% (inactive)	–
O=C(NOCC1CC1)c1ccc(F)c(F)c1Nc1ccc(I)cc1Cl	–	11.9 µM (active)
CNCc1cc(F)ccc1Oc1ccc(Cl)c(Cl)c1	5.17% (inactive)	–
OCc1c[nH]c2ccccc12	–	3.44 µM (active)
COc1cccc2c1C(=O)c1c(O)c3c(c(O)c1C2=O)C[C@@](O)(C(=O)CO)C[C@@H]3O[C@H]1C[C@H](N)[C@H](O[C@@H]2CCCCO2)[C@H](C)O1	-64.1% [at 42.5 µM] (inactive)	–
CC(C)n1nc(-c2cc3cc(O)ccc3[nH]2)c2c(N)ncnc21	–	0.211 µM (active)
Cc1c(C)c2c(c(C)c1OC(=O)CCC(=O)O)CC[C@@](C)(CCC[C@H](C)CCC[C@H](C)CCCC(C)C)O2	5.3% (inactive)	–
C[C@@H]1C[C@H]2[C@@H]3CCC4=CC(=O)C=C[C@]4(C)[C@@]3(Cl)[C@@H](O)C[C@]2(C)[C@@]1(OC(=O)c1ccco1)C(=O)CCl	–	23.7 µM (active)

test system: not listed separately; experiment: qHTS assay to identify small molecule agonists of the estrogen related receptor signaling pathway with the pleiotropic PPARgamma coactivator (PGC) from Tox21 10K library (AID 1224842; active = well fitted activation curve with a large enough effect in the repeat runs; note: nearly all actives have a fitted effect of over 15% in size); conditions: PGC/ERR reporter cell line, luciferase ONE-Glo, 18 h; series mostly up to 92.4 µM; activation: at the top concentration
Outline: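 PGC/ERR reporter cell line, 2,000 cells per well, incubated 6 h at 37 C before 23 nL compound in DMSO was added. After 18 h at 37 C, One-Glo luminescence read following 30 min at room temperature.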

SMILES	activation	Potency
CCC1=C[C@@H]2CN(C1)Cc1c([nH]c3ccccc13)[C@@](C(=O)OC)(c1cc3c(cc1OC)N(C)[C@H]1[C@@](O)(C(=O)OC)[C@H](OC(C)=O)[C@]4(CC)C=CCN5CC[C@]31[C@@H]54)C2	-13.1% [at 42.5 µM] (inactive)	–
CCN1/C(=C/C=C/c2sc3ccccc3[n+]2CC)Sc2ccccc21	-14.5% [at 19 µM] (inactive)	–
O=C(Nc1cccc(Cl)c1)OCC#CCCl	-36.5% (inactive)	–
COc1ccc(-c2ccc3cc(C(=O)O)ccc3c2)cc1C12CC3CC(CC(C3)C1)C2	8.22% [at 42.5 µM] (inactive)	–
CCCN(CCC)C(=O)C(CCC(=O)OCCCN1CCN(CCOC(=O)Cc2c(C)n(C(=O)c3ccc(Cl)cc3)c3ccc(OC)cc23)CC1)NC(=O)c1ccccc1 (configuration not stated)	-13.5% [at 42.5 µM] (inactive)	–
CCCCN(CCCC)c1ccc(C(=O)c2ccccc2C(=O)O)c(O)c1	-9.31% (inactive)	–
N#CSc1ccc(N)c([N+](=O)[O-])c1	-22.5% (inactive)	–
Nc1c2ccccc2nc2ccccc12	-29.1% (inactive)	–
Cc1cc(O)c(Cl)c(C)c1Cl	4.85% (inactive)	–
CCC(C)Nc1ccc(NC(C)CC)cc1 (configuration not stated)	-38.9% (inactive)	–
Oc1ccc2cc(SSc3ccc4cc(O)ccc4c3)ccc2c1	–	inactive
NNc1nc(-c2ccccc2)cs1	-6.36% (inactive)	–
O=C(NOCC1CC1)c1ccc(F)c(F)c1Nc1ccc(I)cc1Cl	-24.2% [at 42.5 µM] (inactive)	–
CNCc1cc(F)ccc1Oc1ccc(Cl)c(Cl)c1	1.9% (inactive)	–
OCc1c[nH]c2ccccc12	-7.85% (inactive)	–
Cn1cc(C(=O)[C@@H]2CCc3nc[nH]c3C2)c2ccccc21	-10.5% [at 42.5 µM] (inactive)	–
O=C(Nc1ccc(Oc2ccc(Cl)cc2)c(Cl)c1)c1cc(I)cc(I)c1O	-17.1% [at 42.5 µM] (inactive)	–
Cc1cccc(CN2CCN(C(c3ccccc3)c3ccc(Cl)cc3)CC2)c1 (configuration not stated)	-12.1% [at 42.5 µM] (inactive)	–
COc1cccc2c1C(=O)c1c(O)c3c(c(O)c1C2=O)C[C@@](O)(C(=O)CO)C[C@@H]3O[C@H]1C[C@H](N)[C@H](O[C@@H]2CCCCO2)[C@H](C)O1	–	0.422 µM (active)
CC(C)n1nc(-c2cc3cc(O)ccc3[nH]2)c2c(N)ncnc21	-5.97% [at 42.5 µM] (inactive)	–
Cc1c(C)c2c(c(C)c1OC(=O)CCC(=O)O)CC[C@@](C)(CCC[C@H](C)CCC[C@H](C)CCCC(C)C)O2	-0.563% (inactive)	–
C[C@@H]1C[C@H]2[C@@H]3CCC4=CC(=O)C=C[C@]4(C)[C@@]3(Cl)[C@@H](O)C[C@]2(C)[C@@]1(OC(=O)c1ccco1)C(=O)CCl	-16.3% [at 42.5 µM] (inactive)	–

target: Thyrotropin receptor (Homo sapiens) (UniProt P16473); experiment: qHTS assay to identify small molecule agonists of the thyroid stimulating hormone receptor (TSHR) signaling pathway (AID 1224843); conditions: TSHR-HEK293 cells, cAMP HTRF, agonist mode, 30 min; series mostly up to 92.4 µM; activation: at the top concentration; note: nearly all actives have a fitted effect of over 45% in size
Outline: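 HEK293/TSHR, 800 cells/well; cpd 30 min RT; add cAMP-d2 + anti-cAMP-cryptate, 1 h RT; fluorescence read on plate reader. 15-pt titration, n=3.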

Chain of Thyrotropin receptor (Homo sapiens) (P16473 whole entry, looked up): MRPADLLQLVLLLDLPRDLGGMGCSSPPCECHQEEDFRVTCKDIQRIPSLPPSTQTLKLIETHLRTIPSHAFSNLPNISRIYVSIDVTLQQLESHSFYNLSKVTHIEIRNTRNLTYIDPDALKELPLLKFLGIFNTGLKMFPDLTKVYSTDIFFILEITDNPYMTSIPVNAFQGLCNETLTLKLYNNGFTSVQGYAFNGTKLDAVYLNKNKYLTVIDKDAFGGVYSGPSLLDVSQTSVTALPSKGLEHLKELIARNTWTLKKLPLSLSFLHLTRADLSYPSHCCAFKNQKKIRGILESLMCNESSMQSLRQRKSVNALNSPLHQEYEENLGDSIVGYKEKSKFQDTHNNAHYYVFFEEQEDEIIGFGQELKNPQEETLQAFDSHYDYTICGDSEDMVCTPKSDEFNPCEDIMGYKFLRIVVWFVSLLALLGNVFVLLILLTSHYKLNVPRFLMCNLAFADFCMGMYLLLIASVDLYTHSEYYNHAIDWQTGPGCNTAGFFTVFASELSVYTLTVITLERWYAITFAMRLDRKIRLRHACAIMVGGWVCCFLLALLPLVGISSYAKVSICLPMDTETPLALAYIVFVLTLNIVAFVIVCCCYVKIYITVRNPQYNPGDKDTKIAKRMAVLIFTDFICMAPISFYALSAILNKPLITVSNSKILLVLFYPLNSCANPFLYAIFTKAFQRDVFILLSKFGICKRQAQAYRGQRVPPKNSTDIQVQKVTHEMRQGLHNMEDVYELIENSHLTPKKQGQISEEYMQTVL

SMILES	Potency	activation
NC(=NCCCCCCN=C(N)/N=C(\N)Nc1ccc(Cl)cc1)/N=C(\N)Nc1ccc(Cl)cc1	inactive	–
CCN1/C(=C/C=C/c2sc3ccccc3[n+]2CC)Sc2ccccc21	–	1.82% [at 19 µM] (inactive)
COc1ccc(-c2ccc3cc(C(=O)O)ccc3c2)cc1C12CC3CC(CC(C3)C1)C2	–	-0.968% [at 42.5 µM] (inactive)
CCCN(CCC)C(=O)C(CCC(=O)OCCCN1CCN(CCOC(=O)Cc2c(C)n(C(=O)c3ccc(Cl)cc3)c3ccc(OC)cc23)CC1)NC(=O)c1ccccc1 (configuration not stated)	–	-1.55% [at 42.5 µM] (inactive)
CCCCN(CCCC)c1ccc(C(=O)c2ccccc2C(=O)O)c(O)c1	–	-13.9% (inactive)
Nc1c2ccccc2nc2ccccc12	–	-0.313% [at 42.5 µM] (inactive)
Cc1cc(O)c(Cl)c(C)c1Cl	–	-1.48% (inactive)
CN1CCC(Nc2ncc3ncnc(Nc4ccc(F)c(Cl)c4)c3n2)CC1	–	-13.7% [at 42.5 µM] (inactive)
Oc1ccc2cc(SSc3ccc4cc(O)ccc4c3)ccc2c1	–	17.5% (inactive)
CCCCCCC[N+](CC)(CC)CCCCc1ccc(Cl)cc1	–	-1.96% [at 42.5 µM] (inactive)
CCCCCCCCCCCCCC[P+](CCCC)(CCCC)CCCC (tested in a mixture with another compound)	–	-22.8% (inactive)
Cc1ccc(O)c(C(C)(C)C)c1	–	-27.5% (inactive)
NNc1nc(-c2ccccc2)cs1	–	-1.95% (inactive)
CCOc1ccc2nc3cc(N)ccc3c(N)c2c1	–	-3.81% [at 42.5 µM] (inactive)
CC(=O)S[C@@H]1CC2=CC(=O)CC[C@]2(C)[C@H]2CC[C@@]3(C)[C@@H](CC[C@@]34CCC(=O)O4)[C@H]12	–	11.4% (inactive)
CNCc1cc(F)ccc1Oc1ccc(Cl)c(Cl)c1	54.5 µM (active)	–
Cn1cc(C(=O)[C@@H]2CCc3nc[nH]c3C2)c2ccccc21	–	-7.59% [at 42.5 µM] (inactive)
Nc1ccc2c3c(cccc13)-c1ccccc1-2	–	-1.68% (inactive)
O=C(Nc1ccc(Oc2ccc(Cl)cc2)c(Cl)c1)c1cc(I)cc(I)c1O	–	-0.0474% [at 42.5 µM] (inactive)
CN(C)CCCOC1(Cc2ccccc2)CCCCCC1	–	-1.43% [at 42.5 µM] (inactive)
c1cc(C(c2ccc(OCC3CO3)cc2)c2ccc(OCC3CO3)cc2)ccc1OCC1CO1 (configuration not stated)	–	-11.7% (inactive)
CCCCCCCCn1sc(Cl)c(Cl)c1=O	–	16.7% (inactive)
COc1cccc2c1C(=O)c1c(O)c3c(c(O)c1C2=O)C[C@@](O)(C(=O)CO)C[C@@H]3O[C@H]1C[C@H](N)[C@H](O[C@@H]2CCCCO2)[C@H](C)O1	–	2.02% [at 42.5 µM] (inactive)
CCCCCCCCS(=O)C(C)Cc1ccc2c(c1)OCO2 (configuration not stated)	–	-4.96% (inactive)
Cc1c(C)c2c(c(C)c1OC(=O)CCC(=O)O)CC[C@@](C)(CCC[C@H](C)CCC[C@H](C)CCCC(C)C)O2	–	9.18% (inactive)
C[C@@H]1C[C@H]2[C@@H]3CCC4=CC(=O)C=C[C@]4(C)[C@@]3(Cl)[C@@H](O)C[C@]2(C)[C@@]1(OC(=O)c1ccco1)C(=O)CCl	–	-1.96% [at 42.5 µM] (inactive)
